Screens (PubChem)
SARS PLP yeast – qHTS of Yeast-based Assay for SARS-CoV PLP; S. cerevisiae expressing SARS-CoV PLpro, growth rescue; Potency, µM (doses to about 32.9 µM), inactives show at the highest dose activity, positive = growth rescue, usual class: activators; 330,000 tested, 0.19% active; AID 485353, 2010; also: 0% is about no effect; nearly all actives have a fitted effect of over 55% in size
NS1 function inh – qHTS Assay for Inhibitors of Influenza NS1 Protein Function. 270,000 tested, 0.4% active. AID 2326, 2010. Potency, µM (doses to about 46.1 µM), inactives show top-dose activity, positive = more growth; also: actives are rising curves; nearly all actives have a fitted effect of over 50% in size
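In this qHTS, NS1 from influenza A is expressed in budding yeast, where it slows growth. Cells are switched from glucose to 2% galactose medium (pH 6.0, -URA), treated with compound, and growth recovery is read at OD600.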
Pf growth 48h – Primary qHTS for delayed death inhibitors of the malarial parasite plastid, 48 hour incubation. P. falciparum luciferase growth in erythrocytes, 48 h. Potency, µM (doses to about 28.7 µM), for inactives: at the highest dose activity change, negative = inhibition, most hits filed as inhibitors. 310,000 tested, 5.9% active. AID 504832, 2011; active = well fitted inhibition curve with a large enough effect; inconclusive = small, poorly fitted or top-dose-only effect, or another doubt; inactive = no such curve, though single readings can be large or run the other way; also: % is scaled to controls: 0 for no effect and ±100 for the full control effect
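First compound was added to culture medium, then infected red cells at 0.1% parasitemia and 2% hematocrit (final). After incubation at 37 C under 5% CO2, luciferase detection reagent was dispensed and light output recorded.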
Pf growth 96h – Primary qHTS for delayed death inhibitors of the malarial parasite plastid, 96 hour incubation; P. falciparum luciferase reporter growth, 96 h; Potency, µM (doses to about 28.7 µM), for the others: at the top dose activity change, negative = inhibition, usual class: inhibitors; 320,000 tested, 6.9% active; AID 504834, 2011; active = well fitted inhibition curve with a large enough effect; inconclusive = small, poorly fitted or top-dose-only effect, or another doubt; inactive = no such curve, though single readings can be large or run the other way; also: % is scaled to controls: 0 for no effect and ±100 for the full control effect
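Infected RBCs, 2% Hct / 0.05% parasitemia final; luciferase-reporter P. falciparum; cpd 96 h, 37 C, 5% CO2; luciferase detection reagent; luminescence.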
Active calls of the source: *; u = inconclusive; x = no result shown; [ ] = dose if it differs, or a comment. Rows were chosen to be rich in hits. Some 10% of all compounds tested hit in one or more screens of this group. Unless noted, calls follow the shape of the full dose curve. Potency is read from the fitted curve at half-maximal effect.

SMILES	SARS PLP yeast	NS1 function inh	Pf growth 48h	Pf growth 96h
CSc1ncc(Cl)c(C(=O)Nc2c(C)cccc2C)n1	-1%	2%	2%	4.1µM*
CCOC(=O)C1CCCN(C(=O)c2cn(C)c3ccc(S(=O)(=O)N(C)C)cc3c2=O)C1 (stereo not drawn)	-2%	10%	x	0.93µM*
CCn1c(COc2ccccc2OC)nnc1SCC(=O)NC1CCCC1	0%	-6%	-1%	-10%
Cc1ccc(Cl)cc1N1CCN(S(=O)(=O)c2c(C)[nH]c(C)c2C(=O)N2CCCCC2)CC1	1%	14%	u	25%
CC(=O)Nc1ccc(C(=O)OCC(=O)N2CCC(Cc3ccccc3)CC2)cc1	0%	x	u	u
COc1cc(OC)cc(C(=O)Nc2nc(CC(=O)NCc3ccc(F)cc3)cs2)c1	0%	x	u	12µM*
CCOc1ccc(C2C(C#N)=C(N)Oc3cc(C)n(CCN(C)C)c(=O)c32)cc1OCC (stereo not drawn)	1%	4%	5%	12µM*
COc1ccccc1-c1cc(C(F)(F)F)nc(NCc2cccs2)n1	-50%	-19%	u	5.9µM*
Cc1c(O)c(=O)ccn1Cc1ccccc1	10µM*	u	-21%	u
CC(CN1CCCCC1)C(=O)NNC(=O)C12CC3CC(CC(C3)C1)C2 (stereo not drawn)	2%	x	30%	12µM*
O=C(c1ccc(Cl)cc1)c1oc2ccccc2c1CS(=O)(=O)c1ccccc1	3%	7%	-3%	10µM*
COc1ccc(NC(=O)/C=C/c2ccc(S(=O)(=O)N3CCOCC3)cc2)cc1	14%	x	-11%	-28%
O=c1cnn(Cc2c(Cl)cccc2Cl)c2ccccc12	-13%	-10%	13µM*	9.3µM*
Cc1ccc(NC(=O)COc2ccccc2)c(NC(=O)c2ccco2)c1	4%	0%	-10%	-13%
N=C1SCC(=O)N1c1ncc(Cc2cccc(Cl)c2)s1	-6%	-61%	u	-25%
COc1ccc(NC(=O)CCC(=O)c2cc(C)sc2C)cc1	1%	x	9%	47%
C/C=C/c1ccc(OCC(=O)Nc2cc(Cl)ccc2-n2cncn2)c(OC)c1	-9%	x	u	12µM*
Cc1nn(-c2ccc(N3CCOCC3)nn2)c(C)c1CCC(=O)NCc1ccc(F)cc1	2%	4%	9%	u
Nc1cccc(C(=O)OCC(=O)NC2CCCc3ccccc32)c1 (stereo not drawn)	2%	x	12µM*	19%
C=C(C)CNC(=S)NNC(=O)CCn1c2ccc(Cl)cc2c2cc(Cl)ccc21	u	24%	2.3µM*	45%
Cc1c(Cl)cccc1NC(=S)NNc1ncc(C(F)(F)F)cc1Cl	-5%	-7%	x	9.3µM*
O=C(CSc1nnc(NC(=O)C2CC(=O)N(c3ccccc3)C2)s1)NC1CCCC1 (stereo not drawn)	-5%	-4%	4%	0%
Cc1cccc(CSc2nc3sc(C)c(C)c3c(=O)n2Cc2ccco2)c1	7%	-3%	15µM*	x
CCOC(=O)C1CCN(S(=O)(=O)c2nc3nc(C)cc(C)n3n2)CC1	4%	8%	2%	10µM*
CCOc1ccc(C2CC(=O)n3nc(C45CC6CC(CC(C6)C4)C5)nc3S2)cc1OC (stereo not drawn)	-1%	10%	-4%	12µM*
SMILES	SARS PLP yeast	NS1 function inh	Pf growth 48h	Pf growth 96h
COc1ccc(-c2nc3ncccn3c2Nc2ccc3c(c2)OCCO3)cc1	x	5%	u	30%
COc1ccccc1N(CC(=O)NCCSCc1ccco1)S(=O)(=O)c1ccccc1	0%	-1%	u	0%
COc1ccc(-c2c(C)nn3c(C)cc(C)nc23)cc1	0%	-9%	0%	50%
O=C(Cn1c(C(=O)NCCCN2CCOCC2)cc2sccc21)c1ccccc1	x	-8%	-17%	u
COCCCn1c(=O)c2ccccc2n(Cc2cc(C(=O)OC)ccc2OC)c1=O	2%	1%	7.4µM*	15%
O=C(c1ccc([N+](=O)[O-])cc1)N1CCC(Cc2ccccc2)CC1	2%	x	-3%	u
CCN1C(=O)S/C(=C/c2ccc(Sc3nc4ccccc4[nH]3)o2)C1=O	-12%	6%	-9%	9.3µM*
COc1cccc(COCC(O)CN2CCC(C(N)=O)CC2)c1 (stereo not drawn)	2%	3%	u	-22%
CC(=O)N1CCN(c2ccc(NC(=O)c3ccco3)cc2Cl)CC1	u	-4%	38%	u
CCOc1ccc(NC(=O)c2ccccc2NC(=O)CN2CCCCCC2)cc1	3%	x	u	3%
Cc1ccccc1C(C(=O)NC1CCCCC1)N(C(=O)CNC(=O)c1ccco1)c1cccnc1 (stereo not drawn)	1%	3%	18%	36%
O=C(Cc1ccccc1)NN1C(=O)/C(=C/c2ccccc2C(=O)O)SC1=S	2%	x	37%	12µM*
OC1CCCN(C(=S)NCc2ccccc2)C1 (stereo not drawn)	1%	2%	42%	3.3µM*
Cc1ccccc1-n1c(O)c(C=Nc2ccc(N(C)C)cc2)c(=O)[nH]c1=O	-7%	-37%	2.6µM*	1.9µM*
COc1ccc2nc(NCCNC(=S)NCCCN3CCOCC3)c(C#N)cc2c1	6%	x	u	-33%[5.75 µM]
NC(=O)C1CCN(C2=C(Cl)C(=O)c3ccccc3C2=O)CC1	-16%	14%	u	u
COc1ccc(C(C)=O)cc1COC(=O)c1cc(=O)c2ccccc2o1	12%	0%	8%	22%
CN(C)CCCN(C(=O)c1ccc(S(=O)(=O)N2CCOCC2)cc1)c1nc2cc3c(cc2s1)OCO3	-4%	-9%	u	5%
O=C(Nc1ccc(N2CCCC2)c(Cl)c1)c1ccc(Br)o1	-1%	5%	4.7µM*	4.7µM*
CNC1C(O)C(OC2C(N)CC(N)C(OC3OC(CN)=CCC3N)C2O)OCC1(C)O (stereo not drawn)	x	x	-5%	-16%
Cc1cc(C)nc(NC(=S)NC(=O)c2ccccc2)n1	2%	23%	15%	0.93µM*
CCCn1c2c(c(O)c(C(=O)NC)c1=O)CCCC2	-14%	-113%	-25%	u
Nc1cc(-c2ccc(Br)cc2)[nH]n1	-12%	u	56%	1.9µM*
O=C(c1ccccc1C(=O)N1CCN(c2ccccc2F)CC1)N1CCN(c2ccccc2F)CC1	1%	-19%	u	x
CCN1CCN(C2=C(NS(=O)(=O)c3ccc(Br)cc3)C(=O)c3ccccc3C2=O)CC1	-1%	1%	2.6µM*	u
C[C@H](CO)NC(=O)[C@H](C)[C@H]1C[C@]1(C)[C@H](NC(=O)OCc1ccccc1)c1ccccc1	18%	-10%	3%	1%
